Records with an inconclusive call do not appear. Entries that show only a call come without a potency. The source made the active and inactive calls. Unless noted, calls come from the whole dose curve.
Target: Estrogen receptor (Homo sapiens) (UniProt P03372)
Experiment: qHTS assay to identify small molecule antagonists of the estrogen receptor alpha (ER-alpha) signaling pathway (AID 743069; active = well fitted curve in the direction sought with a large enough effect in the signal ratio in the repeat runs, not every such curve was filed as active; the % refers to the signal ratio)
Settings: HEK293 ER-alpha-UAS-bla, beta-lactamase ratio, antagonist mode; series mostly up to 69.4 µM
Outline: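 Estradiol-stimulated ER-alpha-UAS-bla HEK293 cells, 18 hr compound exposure at 37C. LiveBLAzer B/G substrate, 2 hr RT, fluorescence read.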

Sequence of Estrogen receptor (Homo sapiens) (P03372 whole entry, looked up): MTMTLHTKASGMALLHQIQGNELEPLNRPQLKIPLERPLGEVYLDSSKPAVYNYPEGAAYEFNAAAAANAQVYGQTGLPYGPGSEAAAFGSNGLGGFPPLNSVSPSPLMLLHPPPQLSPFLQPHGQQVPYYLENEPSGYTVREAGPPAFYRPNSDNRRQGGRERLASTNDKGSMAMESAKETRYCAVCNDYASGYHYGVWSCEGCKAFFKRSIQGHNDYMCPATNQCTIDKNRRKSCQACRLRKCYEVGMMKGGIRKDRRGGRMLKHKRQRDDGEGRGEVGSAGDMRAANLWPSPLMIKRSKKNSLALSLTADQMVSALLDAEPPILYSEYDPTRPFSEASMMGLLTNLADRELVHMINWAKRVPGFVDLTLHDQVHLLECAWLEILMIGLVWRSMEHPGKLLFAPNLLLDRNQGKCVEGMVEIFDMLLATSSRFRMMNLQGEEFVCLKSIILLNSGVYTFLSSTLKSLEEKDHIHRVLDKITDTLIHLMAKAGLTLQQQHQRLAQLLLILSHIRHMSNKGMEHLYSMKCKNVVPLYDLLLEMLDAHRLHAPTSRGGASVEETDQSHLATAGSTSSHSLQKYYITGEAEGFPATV

Row | Compound | Potency
1 | C[N+]1(C)[C@@H]2CC(OC(=O)C(O)(c3cccs3)c3cccs3)C[C@H]1[C@@H]1O[C@@H]12 (stereo partly specified) | inactive
2 | CCOC(=O)CCC(=O)O[C@H]1[C@H](O[C@@H]2[C@@H](C)[C@H](O[C@H]3C[C@@](C)(OC)[C@@H](O)[C@H](C)O3)[C@@H](C)C(=O)O[C@H](CC)[C@@](C)(O)[C@H](O)[C@@H](C)C(=O)[C@H](C)C[C@@]2(C)O)O[C@H](C)C[C@@H]1N(C)C | inactive
3 | CC(C)(C)C(=O)OCOC(=O)[C@@H]1N2C(=O)[C@@H](N=CN3CCCCCC3)[C@H]2SC1(C)C | inactive

Tested on: not listed separately
Experiment: qHTS assay to identify small molecule antagonists of the estrogen receptor alpha (ER-alpha) signaling pathway - cell viability counter screen (AID 743074);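 note: HEK293 cells carrying ER-alpha-UAS-bla reporter stimulated with 17beta-estradiol; nearly all actives have a fitted effect of over 45% in size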; note: potency is the fitted concentration of half-maximal effect
Settings: ERalpha-bla HEK293 viability, CellTiter-Glo luminescence, 18 h; series mostly up to 69.4 µM

Row | Compound | Potency
4 | Cc1cc(C(=O)NNCc2ccccc2)no1 | inactive
5 | CO[C@H]1C=CO[C@@]2(C)Oc3c(C)c(O)c4c(O)c(c(/C=N/N5CCN(C6CCCC6)CC5)c(O)c4c3C2=O)NC(=O)/C(C)=C\C=C[C@H](C)[C@H](O)[C@@H](C)[C@@H](O)[C@@H](C)[C@H](OC(C)=O)[C@@H]1C | inactive
6 | CCC(CN)CC(C)CCNCC(O)CNCC(C)CC(CC)CN (stereo unspecified) | inactive
7 | CCCCC(F)(F)[C@@]1(O)CC[C@H]2[C@@H](CC(=O)[C@@H]2CCCCCCC(=O)O)O1 | inactive
8 | COc1cc(Br)c(C[N+]2(CCOCCC3CCC4CC3C4(C)C)CCOCC2)cc1OC (stereo unspecified) | inactive
9 | CO[C@H]1C[C@H](O[C@@H]2/C(C)=C/C[C@@H]3C[C@@H](C[C@]4(CC[C@H](C)[C@@H](C5CCCCC5)O4)O3)OC(=O)[C@@H]3C=C(C)/C(=N/O)[C@H]4OC/C(=C\C=C\[C@@H]2C)[C@]43O)O[C@@H](C)[C@@H]1O | inactive
10 | CCOC(=O)c1cc(-c2ccccc2)nc2ccc(C)cc12 | inactive
11 | C#C[C@]1(O)CC[C@H]2[C@@H]3CCC4=C(CCC(=O)C4)[C@H]3CC[C@@]21C | inactive
12 | CC[C@H](C)[C@H]1O[C@]2(CC[C@@H]1C)C[C@@H]1C[C@@H](C/C=C(\C)[C@@H](O[C@H]3C[C@H](OC)[C@@H](O[C@H]4C[C@H](OC)[C@@H](O)[C@H](C)O4)[C@H](C)O3)[C@@H](C)/C=C/C=C3\CO[C@@H]4[C@H](O)C(C)=C[C@@H](C(=O)O1)[C@]34O)O2 | 19 µM (active)
13 | OCC(S)CS (stereo unspecified) | inactive
14 | CCCCC(=O)O[C@H]1CC[C@H]2[C@@H]3CCc4cc(O)ccc4[C@H]3CC[C@]12C | inactive
15 | COc1ccc2c(=O)c(C)c(-c3ccccc3)oc2c1CN(C)C | inactive
16 | CNc1cc(OC)c(C(=O)N[C@H]2CCN(Cc3ccccc3)[C@H]2C)cc1Cl | inactive
17 | CC[C@@]1(O)C[C@H](O[C@H]2C[C@H](N(C)C)[C@H](O[C@H]3C[C@H](O)[C@H](O[C@H]4CCC(=O)[C@H](C)O4)[C@H](C)O3)[C@H](C)O2)c2c(cc3c(c2O)C(=O)c2c(O)cccc2C3=O)[C@H]1C(=O)OC | inactive
18 | CC(NNC(=O)c1ccccc1)c1ccccc1 (stereo unspecified) | inactive
19 | CC[N+](C)(C)Cc1ccccc1Br | inactive
20 | Cc1ccccc1OCC(O)CNCCOc1ccc(C(N)=O)cc1 (stereo unspecified) | inactive
21 | Clc1ccc(COC(Cn2ccnc2)c2ccc(Cl)cc2Cl)c(Cl)c1 (stereo unspecified) | inactive
22 | CO[C@H]1C[C@H](O[C@H]2[C@H](C)[C@@H](O[C@@H]3O[C@H](C)C[C@H](N(C)C)[C@H]3OC(C)=O)[C@@H](C)C[C@]3(CO3)C(=O)[C@H](C)[C@@H](OC(C)=O)[C@@H](C)[C@@H](C)OC(=O)[C@@H]2C)O[C@@H](C)[C@@H]1OC(C)=O | inactive

Row | Compound | Potency
23 | CCOC(=O)C1=C(COCCN)NC(C)=C(C(=O)OC)C1c1ccccc1Cl (stereo unspecified) | inactive
24 | N[C@@H](C(=O)N[C@@H]1C(=O)N2C(C(=O)O)=C(CSc3cn[nH]n3)CS[C@H]12)c1ccc(O)cc1 | inactive
25 | C[C@H](CCCC(C)(C)O)[C@H]1CC[C@H]2[C@@H]3CC=C4C[C@@H](O)CC[C@]4(C)[C@H]3CC[C@]12C | inactive
26 | Nc1ncnc2c1ncn2[C@@H]1O[C@H](COP(=O)(O)OP(=O)(O)OP(=O)(O)O)[C@@H](O)[C@H]1O | 6.01 µM (active)
27 | C[N+]1(C)CCN(CC(O)(c2ccccc2)C2CCCCC2)CC1 (stereo unspecified) | inactive
28 | CC(C)CN(C[C@@H](O)[C@H](Cc1ccccc1)NC(=O)O[C@@H]1CCOC1)S(=O)(=O)c1ccc(N)cc1 | inactive
29 | C[N+]1(C)[C@@H]2CC(OC(=O)C(O)(c3cccs3)c3cccs3)C[C@H]1[C@@H]1O[C@@H]12 (stereo partly specified) | inactive
30 | CCC(=O)O[C@@H]1CC(=O)O[C@H](C)C/C=C/C=C/[C@H](O)[C@H](C)C[C@H](CC=O)[C@H](O[C@@H]2O[C@H](C)[C@@H](O[C@H]3C[C@@](C)(O)[C@@H](OC(=O)CC)[C@H](C)O3)[C@H](N(C)C)[C@H]2O)[C@H]1OC | inactive
31 | CCNC(=O)[C@@H]1CCCN1C(=O)[C@H](CCCN=C(N)N)NC(=O)[C@H](CC(C)C)NC(=O)[C@@H](CC(C)C)NC(=O)[C@H](Cc1ccc(O)cc1)NC(=O)[C@H](CO)NC(=O)[C@H](Cc1c[nH]c2ccccc12)NC(=O)[C@H](Cc1cnc[nH]1)NC(=O)[C@@H]1CCC(=O)N1 | inactive
32 | CCCCC(=O)N(Cc1ccc(-c2ccccc2-c2nn[nH]n2)cc1)[C@@H](C(=O)O)C(C)C | inactive
33 | CN(CC(=O)N1CCOCC1)Cc1c(Cl)cccc1NC(=O)c1ccccc1 | inactive
34 | CCC(=O)OCC(=O)[C@@]1(OC(=O)CC)[C@@H](C)C[C@H]2[C@@H]3CCC4=CC(=O)C=C[C@]4(C)[C@@]3(F)[C@@H](O)C[C@@]21C | inactive
35 | CCN(CC)Cc1cc(Nc2ccnc3cc(Cl)ccc23)ccc1O | inactive
36 | CC1(C)S[C@@H]2[C@H](NC(=O)C(N)c3ccccc3)C(=O)N2[C@H]1C(=O)OC1OC(=O)c2ccccc21 (stereo partly specified) | inactive
37 | CCOC(=O)CCC(=O)O[C@H]1[C@H](O[C@@H]2[C@@H](C)[C@H](O[C@H]3C[C@@](C)(OC)[C@@H](O)[C@H](C)O3)[C@@H](C)C(=O)O[C@H](CC)[C@@](C)(O)[C@H](O)[C@@H](C)C(=O)[C@H](C)C[C@@]2(C)O)O[C@H](C)C[C@@H]1N(C)C | inactive
38 | CC(O)[C@@H]1NC(=O)[C@H](CCCCN)NC(=O)[C@@H](Cc2c[nH]c3ccccc23)NC(=O)[C@H](Cc2ccccc2)NC(=O)[C@@H](NC(=O)[C@H](N)Cc2ccccc2)CSSC[C@@H](C(=O)N[C@H](CO)[C@@H](C)O)NC1=O (stereo partly specified) | inactive
39 | CC(C)(C)C(=O)OCOC(=O)[C@@H]1N2C(=O)[C@@H](N=CN3CCCCCC3)[C@H]2SC1(C)C | inactive
40 | COC(=O)C1=C(C#N)NC(C)=C(C(=O)OC(C)C)C1c1cccc([N+](=O)[O-])c1 (stereo unspecified) | inactive
41 | CCOC(=O)CN[C@@H](C(=O)N1CC[C@H]1C(=O)NCc1ccc(/C(N)=N/O)cc1)C1CCCCC1 | inactive
